# HCMV antiviral = qHTS Assay for inhibitors of the human cytomegalovirus (HCMV); HFF cells, HCMV-luciferase reporter, 72 h; hits give low values; activity change, negative = inhibition, % at 57.5 µM; actives 4.5% (n = 410,000); in the data active = activity change below about -60%; inconclusive = no clear call, values can overlap the other calls; inactive = above about -39%
#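 Luciferase read-out from HCMV-luciferase-infected HFFs (MOI 1 PFU/cell) 72 h post infection at 37C; compounds added after 16 h cell attachment; activity normalized between buffer-only basal and Salinomycin (10uM) inhibitor controls.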
# Marburg entry inh = qHTS for inhibitors of binding or entry into cells for Marburg Virus. Marburg virus pseudotyped entry inhibition, cell reporter. Potency, µM (doses to about 37.8 µM), for inactives: at the top dose activity change, negative = inhibition, actives largely listed as inhibitors. actives 1.8% (n = 300,000); calls by dose curve; tested in HEK293 cells; also: potency is read from the fitted curve at half-maximal effect
# FMDV inh = High Throughput Screening for Foot and Mouth Disease Virus Antivirals | FMDV antiviral cell-based qHTS | Potency, µM (top dose mostly 57.9 µM), for inactives: at the highest dose activity change, negative = inhibition, usual class: inhibitors | actives 1.2% (n = 410,000) | AID 1159524, 2015; calls by dose curve; tested in HEK293T cells; also: read-out not given here; potency is read from the fitted curve at half-maximal effect; nearly all actives have a fitted effect of over 45% in size
# HCV inhibitor = qHTS Assay for Inhibitors of Hepatitis C Virus (HCV) | actives 3.4% (n = 340,000) | Potency, µM (series often up to 41.8 µM), for the others: at the top dose activity change, negative = inhibition, most hits filed as inhibitors | Huh7.5.1 HCVcc-Cre infection, luciferase reporter, 44 h; active = well fitted inhibition curve with a large enough effect; inconclusive = small, poorly fitted or top-dose-only effect, or another doubt; inactive = no such curve, though single readings can be large or run the other way; also: potency is read from the fitted curve at half-maximal effect
#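 A cell-based infection assay in which seeded cells (1,000 per well) receive test compound after 4 h, are inoculated with HCVcc-Cre at approximately 0.5 moi, and are incubated 44 h before luminescence detection.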
# Lassa entry inh = qHTS for Inhibitors of binding or entry into cells for Lassa Virus | AID 540256, 2011 | actives 1.2% (n = 300,000) | Lassa virus pseudotype entry inhibition, cell reporter | Potency, µM (series often up to 37.9 µM), for the others: at the top dose activity change, negative = inhibition, hits mostly inhibitors; calls by dose curve; tested in HEK293 cells; also: potency is read from the fitted curve at half-maximal effect; nearly all actives have a fitted effect of over 50% in size
# Starred values were filed as active, the others as inactive; ? = inconclusive; / = no result shown; ! = not active in a repeat; [ ] = remark or other dose. An excerpt weighted towards active compounds, which were near 7.9% of everything screened. % is scaled to controls: 0 for no effect and ±100 for the full control effect.
SMILES,HCMV antiviral,Marburg entry inh,FMDV inh,HCV inhibitor,Lassa entry inh
CN1c2ccccc2C(C)(C)C12CC(c1ccc(S(=O)(=O)N3CCCCC3)cc1)=NO2 (stereo not drawn),-70.3*,0.164µM*,3.7%,7.8%,0.184µM*
CCOc1ccc(NC(=O)c2ccco2)cc1,16.0,?,-22.3%,9.2%,?
COc1ccc(NC(=O)c2ccco2)cc1NC(=O)C(C)(C)Oc1ccc(Cl)cc1,-1.1,?,44.7µM*,/,?
COc1ccc2oc3cc(C)[n+]([O-])c(-c4ccc(Cl)cc4)c3c2c1,-90.9*,?,35.5µM*,?,?
COc1cc2ccccc2cc1C(=O)N1CCN(c2nc3ccc(F)cc3s2)CC1,-64.4*,/,?,/,-4.9%[46.1 µM]
Cc1ccc(NC(=O)C(=O)NCC(c2cccnc2)N2CCN(Cc3ccccc3)CC2)cc1F (stereo not drawn),-16.0,/,?,/,6.6%[46.1 µM]
COc1ccc(-c2csc(NC(=O)Cc3cc(OC)c(OC)c(OC)c3)n2)cc1OC,?,?,14.1µM*,?,/
C(=C\c1ccccc1)/CN1CCN(C(c2ccccc2)c2ccccc2)CC1,?,20.6µM*!,0.0%,1.1%[8.37 µM],14.6µM*!
COc1ccc(NC(=O)Nc2nc(C(N)C3CCCCC3)cs2)cc1 (stereo not drawn),1.7,/,0.0%,/,/
CCNC(=O)COc1ccc(/C=C2\COc3ccccc3C2=O)cc1OC,73.2,?,28.2µM*,?,14.6µM*
Cc1ccc(C)c(Nc2nn3c(=O)c4ccc(C(=O)NCc5cccs5)cc4nc3s2)c1,-98.8*,/,-14.5%,/,?
C1CCC(c2nn3c(-c4n[nH]c5c4CCC5)nnc3s2)CC1,-23.8,1.0%,?,-16.4%,-18.5%
COc1ccc(C2CC(=O)NC(NC(=O)c3ccc(Br)cc3)=N2)c(OC)c1OC (stereo not drawn),-7.2,/,-7.7%,/,10.9%[46.1 µM]
Cc1ccc(C)c(N2C(=O)C3C4C=CC(CC4)C3C2=O)c1 (stereo not drawn),68.2,/,-8.6%,9.7%,/
CC(C)OC(=O)c1ccc(NCc2cc(O)ccc2O)cc1,-62.7*,2µM*,6.31µM*,3.55µM*,12.6µM*
O=C(c1cc2ccccn2n1)N1CCN(c2cccc(C(F)(F)F)c2)CC1,-67.7*,0.0%,?,3.6%,-5.5%
CSc1ncccc1C(=O)NCC1Cc2cc(F)cc(-c3cncnc3)c2O1 (stereo not drawn),/,/,-22.1%,/,/
FC(F)(F)COc1nc(N/N=C/c2cccnc2)nc(N2CCCCC2c2ccccn2)n1 (stereo not drawn),-71.7*,-0.5%,-13.7%,?,-15.9%
O=C(CCCCCn1c(=O)c2sccc2n(CC(=O)Nc2cc(C(F)(F)F)ccc2Cl)c1=O)NCc1ccccc1Cl,-32.6,?,-6.4%,/,?
Cc1ccc(-c2nnc(Nc3ccc(O)cc3)c3ccccc23)cc1S(=O)(=O)NCC1CCCO1 (stereo not drawn),-70.8*,9.8%[46.1 µM],8.4%,/,-24.3%[46.1 µM]
Cc1cccc(NC(=O)CNC(=O)Cc2ccc(S(=O)(=O)N3CCOCC3)s2)c1C,-103.8*,/,-2.7%,4.6%,/
CCc1c(C)sc(NC(=O)C2CC2c2ccccc2)c1C(N)=O (stereo not drawn),?,3.26µM*,9.0%,?,2.91µM*
COc1ccc(C2CC3(CC(C)(C)NC(SC)=N3)Oc3cc(O)cc(C)c32)cc1 (stereo not drawn),-76.2*,10µM*,-25.1%,12.6µM*,18.4µM*
CC(C)CCCCCCNC(=S)Nc1ccc(S(=O)(=O)N2CCOCC2)cc1,-84.9*,?,-26.5%,?,?
CC(=O)c1ccccc1OCc1ccc(S(=O)(=O)Cc2ccccc2)cc1,-70.5*,/,?,10µM*,/
SMILES,HCMV antiviral,Marburg entry inh,FMDV inh,HCV inhibitor,Lassa entry inh
COCCNC(=O)CN1C(=O)COc2ccc(S(=O)(=O)N3CCCCCC3)cc21,14.2,5.0%[46.1 µM],-0.9%,10.2%,3.2%[46.1 µM]
Cc1ccc(CCC(=O)Nc2cc(Cl)ccc2Cl)o1,-97.3*,6.0%[46.1 µM],3.7%,-24.0%,20.8%[46.1 µM]
CS(=O)(=O)c1cccc(C(=O)OCC(=O)Nc2ccc3c(c2)OCO3)c1,-15.0,10.8%,-18.2%,-6.1%,22.6%
O=C(CCC(=O)Nc1ccc(Br)cc1)N/N=C/c1ccccc1O,-65.6*,?,23.6%,?,?
CC(=O)Nc1ccc(N2C(C(C)=O)=NN(c3ccc(Cl)cc3)C2c2sccc2C)cc1 (stereo not drawn),9.6,20.6µM*,?,?,?
CCOc1ccc(-c2c(C)nn3c(C)c(C(=O)NC(C)c4ccccc4)cnc23)cc1OCC (stereo not drawn),-31.5,/,?,/,-12.7%[46.1 µM]

# Assay outcomes from PubChem.
